Measured values published in PubChem BioAssay AID624255 (Broad Institute, 2012).
Where “and” joins values, the source holds several entries; their conditions need not be identical. Equal values may be shown once. Among all 77,000 compounds or so, about 4,600 (6%) were called active. Another 1% or so got no clear call; they are omitted.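 Rule for the calls: active = mean inhibition above about 93%, with at least 55% of replicates each passing it (limit read from the data, passing the limit was not always enough); inconclusive = only one of those two conditions holds; inactive = neither condition holds.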 Many of the other results were omitted from the sample, so actives are more common in it than they were.

test: growth inhibition of T. cruzi in host fibroblasts – cell-based, beta-gal Tulahuen parasites, NIH3T3 host, luminescence, primary screen (AID 624255); conditions: T. cruzi beta-gal in NIH3T3, GalScreen luminescence, 90 h; at 8.34 µM; stronger effect = higher value

SMILES	inhibition
COc1ccccc1-c1ccc2n(c1=O)C[C@H]1[C@H](CO)[C@@H](C(=O)N[C@@H](C)c3ccccc3)[C@@H]2N1C	18.4% (inactive)
C/C=C/c1ccc2c(c1)O[C@H](CN(C)C(=O)Nc1ccccc1)[C@H](C)CN([C@@H](C)CO)S2(=O)=O	45.2% (inactive)
CCC(=O)N1[C@@H](CO)[C@@H]2c3ccccc3N(C(=O)c3ccccc3F)C[C@@H]21	6.74% (inactive)
Cc1cccc(S(=O)(=O)N2CC[C@@H]3[C@H]2c2cc(C#Cc4ccccc4F)ccc2N[C@@H]3CO)c1	62.9% (inactive)
CO[C@H]1CN(C)C(=O)c2cc(NC(=O)C3CCC3)ccc2OC[C@H](C)N(Cc2nccs2)C[C@H]1C	16.8% (inactive)
COCC#Cc1ccc2c(c1)O[C@@H](CN(C)C(C)=O)[C@H](C)CN([C@H](C)CO)S2(=O)=O	-30.8% (inactive)
O=C([C@H]1[C@H](CO)[C@H]2Cn3c(ccc(C4=CCCCC4)c3=O)[C@@H]1N2)N1CCCCC1	60.4% (inactive)
C[C@@H]1CCCCO[C@H](CN(C)C(=O)Nc2cccc3ccccc23)[C@@H](C)CN([C@H](C)CO)C(=O)c2cc(NS(=O)(=O)c3cccs3)ccc2O1	87.5% (inactive)
COc1ccc(S(=O)(=O)Nc2ccc3c(c2)C(=O)N([C@H](C)CO)C[C@H](C)[C@@H](CN(C)C)OCCCC[C@H](C)O3)cc1	17.4% (inactive) and 81.8% (inactive)
CCS(=O)(=O)Nc1ccc2c(c1)C(=O)N(C)[C@@H]1CC[C@@H](CC(=O)N3CCCCC3)O[C@H]1CO2	54.2% (inactive)
COc1cccc(S(=O)(=O)N2C[C@@H](O)COC[C@@H]3O[C@H](CC(=O)Nc4ccccc4)CC[C@H]32)c1	109% (active)
CCNC(=O)C[C@H]1CC[C@@H](NC(=O)C2CCOCC2)[C@@H](CO)O1	40% (inactive)
Cc1ccc(S(=O)(=O)N(C)C[C@H]2OCCCC[C@H](C)Oc3ccc(NC(=O)Cc4ccccc4)cc3C(=O)N([C@@H](C)CO)C[C@@H]2C)cc1	110% (active)
CCCNC(=O)C[C@@H]1C[C@H]2c3cc(NC(=O)Nc4ccccc4F)ccc3O[C@H]2[C@H](CO)O1	10.8% (inactive)
Cc1ccc(S(=O)(=O)N(C)C[C@H]2OCc3ccccc3-c3ccccc3C(=O)N([C@@H](C)CO)C[C@@H]2C)cc1	81.8% (inactive)
COC(=O)C[C@H]1C[C@@H]2c3cc(NC(=O)Nc4ccccc4)ccc3O[C@@H]2[C@@H](CO)O1	57.1% (inactive)
CC(=O)N(C)C[C@H]1Oc2cc(-c3ccc(C)cc3)ccc2S(=O)(=O)N([C@@H](C)CO)C[C@@H]1C	98.5% (inactive)
C[C@@H]1CN([C@H](C)CO)S(=O)(=O)c2ccc(C#CCN(C)C)cc2O[C@H]1CN(C)C(=O)CC1CC1	92.5% (inactive)
C[C@H](CO)N1C[C@H](C)[C@H](CN(C)C(=O)Nc2ccc(C(F)(F)F)cc2)OCCCC[C@H](C)Oc2ccc(NC(=O)C3CCCCC3)cc2C1=O	99.4% (active)

SMILES	inhibition
CN1C(=O)c2cc(NC(=O)Cc3cccs3)ccc2OC[C@@H]2O[C@@H](CC(=O)N[C@@H]3CCN(Cc4ccccc4)C3)CC[C@H]21	50.2% (inactive)
CCC(=O)N1C[C@@H](C)[C@H](OC)CN(C)C(=O)c2ccc(NC(=O)Nc3ccccc3)cc2OC[C@@H]1C	13.5% (inactive)
CO[C@@H]1CC[C@@H]2CCOc3ccc(C#N)cc3C(=O)N(C)C[C@@H](C)C(=O)N(C)C[C@@H]1O2	9.86% (inactive)
CS(=O)(=O)N1[C@H](C#N)[C@H](c2ccc(C#CC3CC3)cc2)[C@H]1CO	93% (inactive)
COc1ccc(S(=O)(=O)N(C)C[C@@H]2OCCCC[C@H](C)Oc3ccc(NC(=O)NC4CCCCC4)cc3C(=O)N([C@H](C)CO)C[C@H]2C)cc1	94% (inactive)
C[C@H]1CN([C@@H](C)CO)C(=O)c2ccccc2-c2ccccc2CO[C@@H]1CN(C)S(=O)(=O)c1ccc(C(F)(F)F)cc1	105% (active)
COc1ccc(NC(=O)Nc2ccc3c(c2)[C@H]2C[C@H](CC(=O)NC4CCCCC4)O[C@H](CO)[C@H]2O3)cc1	-22.1% (inactive)
C[C@@H]1CCCCO[C@@H](CN(C)CC2CC2)[C@H](C)CN([C@H](C)CO)C(=O)c2cc(NC(=O)C3CCCCC3)ccc2O1	102% (active)
Cc1ccccc1-c1ccc([C@H]2[C@H]3CN(S(=O)(=O)c4ccc(F)cc4)CCCCN3[C@H]2CO)cc1	111% (active)
CN(C)CC#Cc1ccc([C@H]2[C@H](CO)N3CCCCN(CC4CC4)C[C@@H]23)cc1	-75.2% (inactive)
O=C(C[C@H]1CC[C@H]2[C@@H](COC[C@H](O)CN2C(=O)c2ccncc2)O1)NCc1cc(F)cc(F)c1	43.6% (inactive)
COCCNC(=O)C[C@H]1CC[C@H]2[C@H](COc3ccc(NC(=O)C4CCOCC4)cc3C(=O)N2C)O1	17.3% (inactive)
CC(C)CC#Cc1cnc2c(c1)C(=O)N([C@@H](C)CO)C[C@@H](C)[C@H](CN(C)C(=O)Cc1ccncc1)O2	107% (active)
COc1cccc(S(=O)(=O)N(C)C[C@@H]2Oc3cc(C#CCN(C)C)ccc3S(=O)(=O)N([C@@H](C)CO)C[C@@H]2C)c1	91.4% (inactive)
COc1ccc(NC(=O)Nc2ccc3c(c2)C(=O)N([C@@H](C)CO)C[C@H](C)[C@H](CN(C)C(=O)Nc2ccccc2)OCCCC[C@@H](C)O3)cc1	54% (inactive)
CC(C)C#Cc1ccc([C@@H]2[C@@H](C#N)N(C(=O)C3CC3)[C@@H]2CO)cc1	68.6% (inactive)
CN1C(=O)c2cc(NC(=O)c3cnccn3)ccc2OC[C@@H]2O[C@@H](CC(=O)N[C@H]3CCN(Cc4ccccc4)C3)CC[C@H]21	109% (active)
COc1ccc(NC(=O)Nc2ccc3c(c2)C(=O)N([C@H](C)CO)C[C@H](C)[C@@H](CN(C)S(=O)(=O)c2ccc(OC)cc2)OCCCC[C@H](C)O3)cc1	-12% (inactive)
CC(C)NC(=O)N1CCCCN2[C@@H](CO)[C@@H](c3ccc(C#C[C@@H](C)O)cc3)[C@@H]2C1	75.5% (inactive)

SMILES	inhibition
O=C(C[C@@H]1C[C@@H]2c3cc(NC(=O)CC4CC4)ccc3O[C@@H]2[C@@H](CO)O1)NCCN1CCCCC1	-43.9% (inactive)
CN1C(=O)c2cc(NC(=O)c3cnccn3)ccc2OC[C@@H]2O[C@H](CC(=O)O)CC[C@@H]21	8.56% (inactive)
C[C@@H]1CCCCO[C@H](CN(C)Cc2ccccc2)[C@H](C)CN([C@@H](C)CO)C(=O)c2cc(NS(=O)(=O)c3ccccc3)ccc2O1	86% (inactive)
CO[C@H](C(=O)N(C)C[C@@H]1OCc2ccccc2-c2c(n(C)c3ccccc23)C(=O)N([C@@H](C)CO)C[C@H]1C)c1ccccc1	-13.2% (inactive)
C[C@@H]1CN([C@H](C)CO)C(=O)Cc2cc(NC(=O)Cc3cn(C)c4ccccc34)ccc2O[C@@H]1CN(C)Cc1ccc(C(F)(F)F)cc1	89.6% (inactive)
CC(C)CC#Cc1ccc2c(c1)O[C@@H](CN(C)C(=O)Nc1ccccc1F)[C@@H](C)CN([C@@H](C)CO)S2(=O)=O	83.3% (inactive)
C[C@@H]1CN([C@H](C)CO)S(=O)(=O)c2ccc(C3=CCCC3)cc2O[C@H]1CN(C)C(=O)c1ccccc1	-0.873% (inactive)
COCC(=O)N(C)C[C@H]1Oc2ncc(-c3cccc(OC)c3)cc2C(=O)N([C@H](C)CO)C[C@H]1C	-6.11% (inactive)
N#Cc1ccc(-c2ccc3c(c2)[C@@H]2[C@@H](CCN2C(=O)Cc2ccncc2)[C@@H](CO)N3)cc1	108% (active)
O=C(Nc1ccc(-c2ccccc2)cc1)[C@H]1[C@H](CO)[C@H]2Cn3c(cccc3=O)[C@H]2N1CC1CC1	170% (active)
CC(C)CC#Cc1ccc2c(c1)O[C@H](CN(C)S(=O)(=O)c1cccc(F)c1)[C@@H](C)CN([C@@H](C)CO)S2(=O)=O	119% (active)
CC(C)(O)C#Cc1ccc([C@H]2[C@@H](CO)N3CCCCN(C(=O)c4ccncc4)C[C@H]23)cc1	10.9% (inactive)
COc1ccc(CN(C)C[C@@H]2OCCCC[C@H](C)Oc3ccc(NC(=O)c4ccccc4)cc3C(=O)N([C@H](C)CO)C[C@H]2C)cc1	76.8% (inactive)
COc1cccc(NC(=O)C[C@H]2CC[C@@H]3[C@H](COc4ccc(NC(C)=O)cc4C(=O)N3C)O2)c1	-37.9% (inactive)
O=C(Nc1ccccc1F)N1C[C@@H]2[C@H](c3ccccc31)[C@@H](CO)N2C(=O)Nc1ccccc1	8.53% (inactive)
O=C(NCc1ccccc1Cl)[C@H]1[C@H](CO)[C@H]2Cn3c(cccc3=O)[C@H]2N1C(=O)C1CCC1	19.3% (inactive)
COc1ccc(S(=O)(=O)N(C)C[C@@H]2OCc3ccccc3-c3ccccc3C(=O)N([C@@H](C)CO)C[C@@H]2C)cc1	28.9% (inactive)
C[C@H]1CN([C@@H](C)CO)C(=O)Cc2cc(NC(=O)Cc3cn(C)c4ccccc34)ccc2O[C@H]1CN(C)Cc1ccccc1	83.1% (inactive)
